Results published in PubChem BioAssay AID1159580 (chemical genetic matrix, 2015).
Out of some 5,500 compounds screened, about 2,000 (36%) were called active. Inconclusive results (about 18%) are left out. Cut-off read from the data, not from the text of the source: active = normalized growth mostly below about 0.91 (no sharp cut-off); inconclusive = no clear call, values can overlap the other calls; inactive = mostly above about 0.92. Some of the results follow.

Assay: chemical genetic growth profiling, strain panel (AID 1159580);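 note: tested at 20 µM; growth read once vehicle control cultures reached saturation at 30 °C; 1 = growth at the plate median or of vehicle wells; lower values mean less growth of the strain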
Conditions: S. cerevisiae deletion strains, growth OD

Measured: normalized growth

CCCN1CC(CSC)CC2c3cccc4[nH]cc(c34)CC21 (stereo unspecified)
inactive: locus YAL040C, strain CLN3, active compounds read low 1 | locus YCL061C, strain MRC1 (second series), active compounds read low 0.998 | locus YDR150W, strain NUM1, active compounds read low 0.997 | locus YDR363W, strain ESC2, active compounds read low 0.989 | locus YER002W, strain NOP16, active compounds read low 1.01 | locus YGR078C, strain PAC10, active compounds read low 1.01 | locus YMR307W, strain GAS1, active compounds read low 0.999 | locus YNL128W, strain TEP1, active compounds read low 1.02 | locus YNL153C, strain GIM3, active compounds read low 0.998 | locus YNL175C, strain NOP13, active compounds read low 1.02 | locus YNL197C, strain WHI3, active compounds read low 1.01 | locus YNL224C, strain SQS1, active compounds read low 1.08 | locus YOR083W, strain WHI5 (second series), active compounds read low 1.02

COC(=O)[C@H](Cc1ccccc1)NC(=O)/C(=C1\OC(=O)C(c2ccccc2)=C1O)c1ccccc1
inactive: locus YHR030C, strain SLT2, active compounds read low 1.05 | locus YHR079C, strain IRE1, active compounds read low 1.06 | locus YJL095W, strain BCK1, active compounds read low 0.998 | locus YJR066W, strain TOR1, active compounds read low 0.992 | locus YLR113W, strain HOG1, active compounds read low 0.961 | locus YNL183C, strain NPR1, active compounds read low 0.98 | locus YOR231W, strain MKK1, active compounds read low 1.04 | locus YPL256C, strain CLN2, active compounds read low 1.05
